Screens deposited in PubChem by several laboratories.
Hits are enriched below; roughly 0.5% of the tested compounds scored in any of these assays.
AddAB inh – less growth of phage-infected E. coli with AddAB; AID 435030; inhibition, % at 11.9 µM; E. coli expressing H. pylori AddAB, absorbance growth; 0.29% of 330,000 active; in the data active = inhibition above about 12%
Tat export inh – inhibitors of E. coli Tat protein transport | E. coli MC4100 TorA-mCherry Tat export, fluorescence | inhibition, % at 10 µM | 0.036% of 340,000 active;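 active = mean replicate inhibition at least 50% and at least half of replicates individually reaching 50%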;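 note: exported cargo escapes ClpAP degradation while cytoplasmic cargo is degraded and loses fluorescence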
E coli growth-1 – blocks Escherichia coli growth | OD600, 23 h; hits give low values | OD600 absorbance (no concentration beside the values) | 0.21% of 330,000 active | AID 1053175;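 active = OD600 absorbance below the run mean of sample wells minus 3.6 SD, in any replicate, cut at about 0.56 in these data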
E coli growth-2 – bacterial growth inhibition, counter-screen for AddAB inhibitors; E. coli V3065 growth, OD600 absorbance, 18 h; inhibition, % at 11.9 µM; 0.27% of 330,000 active;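 active = inhibition above the campaign's mean inhibition across all tested compounds plus 3 SD, cut at about 9.9% in these data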;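 note: uninfected addAB+ strain grown without phage in ampicillin broth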
phage Ecoli inh – E. coli growth loss with phage present; growth absorbance; inhibition, % at 11.9 µM; 0.26% of 360,000 active; AID 651602; in the data active = inhibition above about 11%
Numbers stand for hits; n = inactive; x = no result shown.

SMILES	AddAB inh	Tat export inh	E coli growth-1	E coli growth-2	phage Ecoli inh
S=c1[nH]nc(COc2ccccc2)n1N=Cc1cccc(Br)c1	x	x	n	x	x
Cc1nc2c(Br)cc(Br)cc2cc1O	n	n	0.56	n	n
CC(C)c1ccc2c(c1)C(N1CCNCC1)Cc1ccc(F)cc1S2 (configuration not stated)	n	x	0.128	n	n
CCn1cc(C(=O)OCC(=O)c2cc(C)n(-c3cccc(C(F)(F)F)c3)c2C)c(=O)c2ccc(C)nc21	n	n	n	n	n
N#Cc1ccc(-c2nc3cc(Cl)ccc3c(=O)n2O)cc1	n	n	n	n	n
CC(C)CCNC(=S)Nc1ccc([N+](=O)[O-])cc1	n	n	n	n	n
OC(CNCCC1C=Nc2ccccc21)Cn1c2ccc(Cl)cc2c2cc(Cl)ccc21 (configuration not stated)	n	n	0.054	n	n
Cc1nn(CC(=O)NC2C(=O)N3C(C(=O)O)=C(CSc4nnnn4C)CSC23)cc1Br (configuration not stated)	n	n	0.46	n	n
O=Cc1ccc(O)c2ncccc12	x	n	0.093	x	x
NC(=O)c1ccc(N=Cc2ccc([N+](=O)[O-])s2)cc1	n	n	0.347	n	n
CC(C)C[C@@H]1CN=C(N)N1C[C@@H]1CCCN1C[C@H](C)N1C[C@@H](Cc2ccccc2)N(CCCC2CCCC2)C1=N	n	n	x	n	n
Cc1nnc(NC(=O)c2ccc(N3CCCC3=O)cc2)s1	x	n	n	x	n
Cc1cc(O)c2c(c1O)C(=O)[C@]13C(=C2O)C(=O)[C@@H]2[C@@H](O)[C@H]1[C@@H]1[C@H](O)[C@H]3C(=O)C3=C(O)c4c(O)cc(C)c(O)c4C(=O)[C@]312	n	n	n	9.9	x
Cc1cc(-c2ccccc2)n(-c2cc(NN=Cc3ccccc3O)ncn2)n1	x	x	n	x	x
CC(=NNC(=O)COc1cccc(Cl)c1)c1ccc2c(c1)OCCO2	x	x	n	x	x
COc1cc(C(=O)N=c2sccn2C)c([N+](=O)[O-])cc1OC	x	n	n	x	n
Cc1c(C(C)CCCO)oc(=O)c2c1Oc1c(C)c(C(C)CC(C)O)oc(=O)c1C2 (configuration not stated)	x	x	n	x	x
CO/N=C(/C(=O)N[C@@H]1C(=O)N2C(C(=O)O)=CCS[C@H]12)c1cnc(N)s1	100	x	x	100	x
COc1ccc(-n2nc(C(=O)NCC(=O)Nc3cccc(NC(C)=O)c3)c3ccccc3c2=O)cc1	n	n	0.57	n	n
O=C(Cc1cccs1)NNC(=S)NC(=O)c1ccco1	n	n	0.315	n	n
CCN1CC2C3C(=O)N(Cc4ccccc4)C(=O)C3[C@](C)(C1=O)N2C(=O)c1ccc(Cl)c(Cl)c1 (some centres not stated)	x	x	n	x	x
Cc1ccc(C(=O)Oc2ccc(Cl)c3cccnc23)cc1[N+](=O)[O-]	n	n	n	n	n
COc1cccc(/C=N/Nc2ccnc(=O)[nH]2)c1O	n	n	x	13	n
O=C(O)C1=CC(C2CC2)CC(OCCCCO)O1 (configuration not stated)	x	x	n	x	x
O=c1c2ccccc2nc(-c2ccco2)n1N=Cc1ccco1	x	x	n	x	x
SMILES	AddAB inh	Tat export inh	E coli growth-1	E coli growth-2	phage Ecoli inh
CCOc1ccc2[nH]c3c(NCCC(C)C)ncnc3c2c1	x	n	0.502	x	n
C#CCOCCOCCOCCNc1nc(N2CCN(C(=O)C(CCC(=O)O)n3cc(C(N)CC(C)C)nn3)CC2)nc(N2CCN(C(=O)C(CCC(=O)O)n3cc(C(N)CC(C)C)nn3)CC2)n1 (configuration not stated)	x	x	n	x	x
CCCN1C(=O)C(O)(CC(C)=NO)c2ccccc21 (configuration not stated)	x	x	n	x	x
CCCCNC1=CC(=O)C(NCCCC)=CC1=O	x	n	n	x	n
Cc1ccc2c(C)nc(N=C(N)NC(=O)N3c4ccccc4Sc4ccccc43)nc2c1	x	x	n	x	x
Cc1cc2cc(CCNC(=O)c3ccc(Br)o3)c(=O)[nH]c2cc1C	n	n	n	12.0	n
NCCCn1c(C(=O)c2cc(Cl)c(N)c(Cl)c2)c2ccc([N+](=O)[O-])cc2[n+]1[O-]	15	n	0.42	12	n
CCCCNC(=S)Nc1ccc([N+](=O)[O-])cc1	n	n	0.52	n	n
CC1=NN(C(N)=S)C(=O)C1N=Nc1cccc2ccccc12 (configuration not stated)	n	x	x	14	x
CCCCCC1CN(C2CCCCC2)C(=O)C1CC(=O)NCc1ccc(OC)cc1 (configuration not stated)	x	x	n	x	x
Fc1ccc(NC(=S)Nc2ccc(Cl)cc2)cc1	n	n	0.52	n	n
CCn1cc(C(=O)O)c(=O)c2cc(OC)ccc21	n	n	0.526	n	n
O=[N+]([O-])c1cccc2nc3ccccc3c(NCCCn3ccnc3[N+](=O)[O-])c12	x	n	x	x	16.1
Oc1c(Cl)cc(Cl)cc1CNc1ccccn1	x	n	n	x	n
COC(=O)C1C(O)C(C)C(O)C(C)(O)/C=C\C=C(/C)C(=O)Nc2c(C)c(OC(C)=O)c3c(c2O)C(=O)C(C)=C2OCOC(=C23)/C(C)=C/C(C)(O)C(O)C(C)C1O (configuration not stated)	n	65.0	x	n	n
